Experimental data: the supplement of paper PMC10338343
± gives the standard deviation.
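Note: 1 nM active piRISC with 0.1 nM target library at 33 °C single turnover.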

These sequences were tested on MILI (PIWIL2) piRISC loaded with L1MC piRNA (26 nt) (assay: pre-steady-state target cleavage rate (min^-1); guide: L1MC piRNA 5'p-UAACUAAAUACUAUGCAAGCUGUAGG; MIWI and MILI are mouse PIWI proteins and EfPiwi is from a freshwater sponge; tags in brackets are library labels; higher = faster piRNA-guided slicing of the target). Details: auxiliary factor: none (no GTSF1).
Summary of the method: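 Reactions were run for 0–8 or 0–960 min at 33 °C in HEPES–potassium acetate buffer, combining 1 nM active affinity-purified piRISC with one synthetic guide, […] transcribed, DNA-blocked target RNA library and, in some cases, 500 nM GTSF1 partner protein. Sequencing of uncleaved targets followed, with normalisation to depth and to weakly complementary targets. Three trials were pooled, k3 was capped at 0.0001 min^-1, and the pre-steady-state cleavage rate was taken from a burst-and-steady-state fit.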
In the case of UCCUCCAACAGCUUGCAUAGUAUUAAGUUA, the “pre-steady-state target cleavage rate” value is reported as 0.0033 ± 0.0024.
With UCCUGGAUGUCCUUGCAUAGUAUCUUAGUUA the “pre-steady-state target cleavage rate” value was 0.00566 ± 0.0029.
UCCUGCUACAGCUUGCAUAGUACUUAGUUA was tested, and the “pre-steady-state target cleavage rate” value was 0.00719 ± 0.0026.
In the case of UCCUGGAUGUGCUUGCAAAGUAUUUAGUUA, the “pre-steady-state target cleavage rate” value is reported as 0.00756 ± 0.0024.
UCCUGGAUCAGCUUGGAUAGUAUAUAGUUA was tested, and the “pre-steady-state target cleavage rate” value was 0.00459 ± 0.0024.
In the case of UCCUGGAUGAGCUUCCAAAGUAUUUAGUUA, the “pre-steady-state target cleavage rate” value is reported as 0.00379 ± 0.0027.
In the case of UCCUGGUACAGCUUGCAUAAUAUUUAGUUA, the “pre-steady-state target cleavage rate” value is reported as 0.0064 ± 0.0032.
In the case of UCCUGGAACAGCUUCGUUAGUAUUUAGUUA, the “pre-steady-state target cleavage rate” value is reported as 0.00414 ± 0.0022.
For UCCUGGAUGUGCUUGCAUACAAUUUAGUUA, the “pre-steady-state target cleavage rate” value was 0.0028 ± 0.0024.
In the case of UCCUGGAUGUCCUUGGAUAGUAAUUAGUUA, the “pre-steady-state target cleavage rate” value is reported as 0.00325 ± 0.0027.
In the case of UCCUGGUCAGCUUGCAUAGUAUUUAGUUA, the “pre-steady-state target cleavage rate” value is reported as 0.012 ± 0.0027.
For UCCUGGAUGUGGAAGCAUAGUAUUUAGUAA, the “pre-steady-state target cleavage rate” value was 0.00424 ± 0.0024.
In the case of UCCUGGAUGUCCUUGCUUAGUAUAUAGUUA, the “pre-steady-state target cleavage rate” value is reported as 0.0039 ± 0.0023.
In the case of UCCUGGAUGUCGUUGCAUAAUAUUUAGUUA, the “pre-steady-state target cleavage rate” value is reported as 0.00621 ± 0.0023.
UCCUGGAACAGCUUGCUUAGUAUUUACUUA was tested, and the “pre-steady-state target cleavage rate” value was 0.00316 ± 0.0028.
With UCCUGGAUGUCGUUGAAUAGUAUUUAGUUA the “pre-steady-state target cleavage rate” value was 0.0047 ± 0.0024.
For UCCUGGAUGUCGUCGCAUAGUAUUUAGUUA, the “pre-steady-state target cleavage rate” value was 0.00436 ± 0.0024.
For UCCUGGAUGUCGUUGCAUAGUAUUUGAGUUA, the “pre-steady-state target cleavage rate” value was 0.00339 ± 0.0032.
In the case of UCCUGCUACAGCUUGGAUAGUAUUUAGUAA, the “pre-steady-state target cleavage rate” value is reported as 0.00334 ± 0.0025.
In the case of UCCUGCUACAGCCUGCAUAGUAUUUAGUUA, the “pre-steady-state target cleavage rate” value is reported as 0.00704 ± 0.0031.
UCCUGGAUGUCGAUGCAUAGUAUAUUAGUUA was tested, and the “pre-steady-state target cleavage rate” value was 0.00716 ± 0.0023.
In the case of UCCUGGAUGUCGUCUGCAUAGUAUUUAGUUA, the “pre-steady-state target cleavage rate” value is reported as 0.00397 ± 0.0027.
For UCCUGGAUGUCCUUGCAUGGUAUUUAGUUA, the “pre-steady-state target cleavage rate” value was 0.00814 ± 0.0026.
For UCCUGGAUGUCCUUGCAUAGUAUAUUAGUUA, the “pre-steady-state target cleavage rate” value was 0.00666 ± 0.0032.
